Source: publication PMC6792352, “Limited Chemical Structural Diversity Found to Modulate Thyroid Hormone Receptor in the Tox21 Chemical Library” (Environmental Health Perspectives, 2019)
Structures can show the parent of a compound that is named as a salt.

test system: thyroid hormone receptor (endogenous TRα and TRβ); design: species or system GH3-TRE-Luc (rat pituitary); GH3-TRE-Luc luciferase reporter, antagonist mode against 1 nM T3, loss of signal, qHTS; details: read-out: Average AC50 (uM) GH3-TRE-Antag, antagonist mode, 1 nM T3, no GH3 cytotoxicity hit

Question: How did the AC50 turn out when `O=C(c1ccc(O)cc1)c1ccc(O)cc1O` [2,4,4'-Trihydroxybenzophenone] was run?
Answer: Its AC50 is > 90 µM.

Question: Which AC50 does the source give for `CN(C)c1ccc(SC#N)cc1` [4-(Dimethylamino)phenylthiocyanate] here?
Answer: Its AC50 is 59.1 µM.

Question: Which AC50 does the source give for `NC(N)=NCc1cccc(I)c1` [3-Iodobenzylguanidine hemisulfate] here?
Answer: Its AC50 is 16.3 µM.

Question: `O=C(N/N=C/c1ccc([N+](=O)[O-])o1)c1ccc(O)cc1` [Nifuroxazide] was tested. Which AC50 did it give?
Answer: Its AC50 is 13.7 µM.

Question: For `O=C(CCCN1CCC(O)(c2ccc(Br)cc2)CC1)c1ccc(F)cc1` [Bromperidol], which AC50 is on record?
Answer: Its AC50 is 12.9 µM.

Question: With `NCCNCCN` [Diethylenetriamine] as the compound, how does the AC50 read?
Answer: Its AC50 is 18 µM.

Question: With `CCN(CC)CCOCCOC(=O)C1(c2ccccc2)CCCC1` [Carbetapentane] as the compound, how does the AC50 read?
Answer: The AC50 was 11 µM.

Question: For `Cc1cc(C(C)(C)c2ccc(O)c(C)c2)ccc1O` [3,3'-Dimethylbisphenol A], which AC50 is on record?
Answer: The AC50 was 33.1 µM.

Question: Which AC50 does the source give for `CC(=O)O[C@]1(C(C)=O)CC[C@H]2[C@@H]3C[C@H](C)C4=CC(=O)CC[C@]4(C)[C@H]3CC[C@@]21C` [Medroxyprogesterone acetate] here?
Answer: Its AC50 is 28 µM.

Question: `CCCCCCCCCCCCCC(=O)O` [Tetradecanoic acid] was tested. Which AC50 did it give?
Answer: The AC50 was 52.3 µM.

Question: How did the AC50 turn out when `Oc1ccc(Cc2ccccc2O)cc1` [2-(4-Hydroxybenzyl)phenol] was run?
Answer: The AC50 was 63.8 µM.

Question: Which AC50 does the source give for `CC1(C)[C@H](C(=O)O[C@H](C#N)c2cccc(Oc3ccccc3)c2)[C@@H]1C=C(Br)Br` [Deltamethrin] here?
Answer: The AC50 was 76.3 µM.

Question: Which AC50 does the source give for `CN1CCC(OC(c2ccccc2)c2ccccc2)CC1` [Diphenylpyraline hydrochloride] here?
Answer: The AC50 was 9 µM.

Question: For `CNCc1ccc(NC(=O)c2c[nH]c3c2C(=O)CCC3)cc1` [CP-409092], which AC50 is on record?
Answer: The AC50 was 84.3 µM.

Question: `CCCCCCCC/C=C/CCCCCCCC(=O)OCCO` [Polyoxyethylene monoleate] was tested. Which AC50 did it give?
Answer: Its AC50 is 81.3 µM.

Question: How did the AC50 turn out when `CC[C@H](C)C(=O)O[C@H]1C[C@H](O)C=C2C=C[C@H](C)[C@H](CC[C@@H](O)C[C@@H](O)CC(=O)O)[C@H]21` [Pravastatin sodium] was run?
Answer: The AC50 was 18.4 µM.

Question: For `Nc1ccc(Oc2ccc(Cl)cc2)cc1` [4-Chloro-4'-aminodiphenyl ether], which AC50 is on record?
Answer: The AC50 was 40.7 µM.

Question: With `CO/C=C(/C(=O)OC)c1ccccc1COc1cccc(C(F)(F)F)n1` [Picoxystrobin] as the compound, how does the AC50 read?
Answer: Its AC50 is 0.276 µM.

Question: `C[C@](N)(Cc1ccc(O)c(O)c1)C(=O)O` [Methyldopa sesquihydrate] was tested. Which AC50 did it give?
Answer: The AC50 was > 50 µM.

Question: With `Oc1c(I)cc(I)c2cccnc12` [Iodoquinol] as the compound, how does the AC50 read?
Answer: Its AC50 is 11.5 µM.

Question: How did the AC50 turn out when `CC/C=C\CC/C=C/C=O` [trans-2,cis-6-Nonadienal] was run?
Answer: The AC50 was 69.9 µM.

Question: With `CC(=O)C1(C)CC2=C(CCCC2(C)C)CC1C` (stereo not shown) [Isocyclemone E] as the compound, how does the AC50 read?
Answer: Its AC50 is 87.5 µM.

Question: How did the AC50 turn out when `Cc1c(OCC(F)(F)F)ccnc1C[S+]([O-])c1nc2ccccc2[nH]1` (stereo not shown) [Lansoprazole] was run?
Answer: Its AC50 is > 50 µM.

Question: `Clc1cccc(C(c2ccc3[nH]cnc3c2)n2ccnc2)c1` (stereo not shown) [Liarozole hydrochloride] was tested. Which AC50 did it give?
Answer: Its AC50 is 38.6 µM.

Question: Which AC50 does the source give for `CNC(=S)NC` [N,N'-Dimethylthiourea] here?
Answer: Its AC50 is 72 µM.

Question: For `S=C(NC1CCCCC1)NC1CCCCC1` [N,N'-Dicyclohexylthiourea], which AC50 is on record?
Answer: Its AC50 is 58.2 µM.

Question: Which AC50 does the source give for `CSc1ccc(/C=C2/C(C)=C(CC(=O)O)c3cc(F)ccc32)cc1` [Sulindac sulfide] here?
Answer: Its AC50 is 24 µM.

Question: Which AC50 does the source give for `CC(C)NC(=O)N1CC(=O)N(c2cc(Cl)cc(Cl)c2)C1=O` [Iprodione] here?
Answer: Its AC50 is 59.3 µM.

Question: Which AC50 does the source give for `CC(C)=CCC/C(C)=C/C=C/C(C)=C/C=C/C(C)=C/C=C/C=C(C)/C=C/C=C(C)/C=C/C=C(\C)CCC=C(C)C` [Lycopene] here?
Answer: Its AC50 is 31.7 µM.

Question: For `O=C1CCN(c2ccccc2)N1` [3-Pyrazolidinone,1-phenyl-], which AC50 is on record?
Answer: The AC50 was > 90 µM.

Question: How did the AC50 turn out when `O=C(C[C@H]1NCCC[C@@H]1O)Cn1cnc2cc(Br)c(Cl)cc2c1=O` (racemic) [Halofuginone hydrochloride] was run?
Answer: The AC50 was 46.9 µM.

Question: With `CCCCNC(=O)n1c(NC(=O)OC)nc2ccccc21` [Benomyl] as the compound, how does the AC50 read?
Answer: Its AC50 is 8.81 µM.

Question: `CCC(COC(=O)c1cc(OC)c(OC)c(OC)c1)(c1ccccc1)N(C)C` (stereo not shown) [Trimebutine maleate] was tested. Which AC50 did it give?
Answer: The AC50 was 16.3 µM.

Question: Which AC50 does the source give for `COc1cc(CNC(=O)CCCC/C=C/C(C)C)ccc1O` [Capsaicin] here?
Answer: The AC50 was 34.4 µM.

Question: For `CC(C)[C@H](C(=O)O[C@H](C#N)c1cccc(Oc2ccccc2)c1)c1ccc(Cl)cc1` [Esfenvalerate], which AC50 is on record?
Answer: Its AC50 is 48 µM.

Question: `CCOC(=O)Cn1cccc1-c1nc(-c2ccc(OC)cc2)c(-c2ccc(OC)cc2)s1` [Pamicogrel] was tested. Which AC50 did it give?
Answer: Its AC50 is 14.5 µM.

Question: How did the AC50 turn out when `CN(C)[C@@H]1C(O)=C(C(N)=O)C(=O)[C@@]2(O)C(O)=C3C(=O)c4c(O)ccc(Cl)c4[C@@](C)(O)[C@H]3C[C@@H]12` [Chlortetracycline hydrochloride] was run?
Answer: Its AC50 is > 20 µM.
